About 83,000 compounds went through this panel and 20% of them were active in at least one assay; those are over-represented in the sample as a whole.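 A percent growth of 40 corresponds to 60% growth inhibition; 0 means no net growth; -100 means all cells died. Active threshold: below 10.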 Values without a mark were called inactive. The source made the active and inactive calls.
Columns and labels:
Test in all cases: NCI-60 one-dose screen, 48 h (100 = growth as untreated, 0 = no growth, -100 = all killed)
Settings in all cases: 10 µM unless noted
[1] = system: DU-145 prostate
[2] = system: K-562 leukemia
[3] = system: MALME-3M melanoma
[4] = system: RXF 393 renal
[5] = system: SF-268 CNS
[6] = system: SF-295 CNS
[7] = system: SF-539 CNS
[8] = system: UACC-257 melanoma
[9] = system: M14 melanoma
[10] = system: HCT-15 colon
[11] = system: HT29 colon
[12] = system: SNB-75 CNS
[13] = system: U251 CNS
[14] = system: PC-3 prostate
[15] = system: SK-MEL-5 melanoma
[16] = system: LOX IMVI melanoma
[17] = system: SK-MEL-28 melanoma
[18] = system: UACC-62 melanoma
[19] = system: MDA-MB-231 breast
[20] = system: SNB-19 CNS

SMILES | growth [1] | growth [2] | growth [3] | growth [4] | growth [5] | growth [6] | growth [7] | growth [8] [%] | growth [9] [%] | growth [10] | growth [11] | growth [12] | growth [13] | growth [14] [%] | growth [15] | growth [16] | growth [17] [%] | growth [18] | growth [19] | growth [20] [%]
Nc1c(C(=O)Nc2ccccc2Cl)sc2nc3c(cc12)CCCCCC3 | 56.3% | 23.3% | -13.3% (active) | -34.6% (active) | 38.4% | 36.6% | 14.3% | 58.4 | 34.5 | 25.8% | 9.39% (active) | -20.3% (active) | 42% | 77.5 | 32.6% | 51% | 57.9 |  |  | 
C=CCSc1nnc(-c2ccc(C(C)(C)C)cc2)n1-c1cccc(C(F)(F)F)c1 | 54.3% | 20.3% | 66.1% | 18.1% |  | 29.3% | 69.5% | 48.5 | 45.3 | 17.7% | 26.3% | 80.5% | 32.6% | 16.6 | 37.4% | 47.1% | 67.8 | 42.4% |  | 
CC#Cc1nc2ccccc2c(=O)[nH]1 | 84.7% | 37.8% | 65.5% |  | 53.7% | 87.2% | 35.6% | 48.2 |  | 3.71% (active) | 51.2% | -2.64% (active) |  | 61.4 | -10% (active) | -60.1% (active) | 54.3 | 50.1% | 26.7% | 123
CCCCN(CC)CCCCCCCCCCN1CCCc2cc(OC)ccc21 | 48.5% | -38.7% (active) | -28.6% (active) | 92.7% | 49.7% | 43.5% | 93.1% | 103 | 88.2 | 38.1% | 19.2% | 93.2% | 87.4% | 29.9 | 92.1% | 15% | 119 |  |  | 
Cc1csc2ccc(Cl)cc12 | 110% | 106% | 97.7% |  | 108% |  | 96.8% | 102 | 101 | 95.6% | 102% | 69.7% |  | 96.8 | 107% | 103% | 104 | 96.2% | 97% | 99.2
CCCN(CCC)CN(CCC)CCC | 106% | 95.6% | 97.6% | 98.2% | 102% | 107% | 102% | 100 |  | 102% | 96.5% | 96% | 98.1% | 97.5 | 107% | 104% | 106 |  |  | 
O=C(Cn1cc(CN2C(=O)c3ccccc3S2(=O)=O)nn1)Nc1ccc([N+](=O)[O-])cc1Cl | 105% |  | 101% | 110% | 100% | 108% | 101% | 98.6 | 106 | 102% | 108% | 97.4% |  | 95.4 | 99.7% | 92.1% | 97 | 81.8% | 90% | 98.2
O=C(O)C(O)C(O)C(=O)O.[NH-]C1CCCCC1[NH-].[Pt+2] (stereo unspecified) | 107% | 105% | 127% |  | 104% |  | 105% | 122 | 103 |  | 111% | 80.8% |  | 106 | 103% | 112% | 95.1 | 100% | 98.7% | 101
O=[N+]([O-])c1c(F)cccc1Nc1cccc(F)c1 | 108% | 95.4% |  | 102% | 105% | 87% | 102% | 93.2 | 103 |  | 97.5% | 81.6% | 105% | 103 | 101% | 102% | 118 |  |  | 
CC(=O)OCC1OC(OC2=C(CC=C(Cl)Cl)C(=O)c3ccccc3C2=O)C(OC(C)=O)C(OC(C)=O)C1OC(C)=O (stereo unspecified) | 104% | -12.5% (active) | 51.6% |  | 88.8% |  | 90.5% | 94 | 110 | 56.9% | 90.8% | 71.1% |  | 47.4 | 66.3% | 39.9% | 91.4 | 86.1% | 69.5% | 99.3
CN1CCCCC1CCN1c2ccccc2Sc2ccc(Br)cc21 (stereo unspecified) | 77.9% | 2.32% (active) | 78.4% |  | 66.3% | 59.6% | 95.9% | 70.7 | 49.1 |  | 29.8% | 3.86% (active) |  | 56.2 | 60.3% | 60% | 68.6 | 76.8% | 67.6% | 97.4
COC1C/C(=N\O)C2OC(c3ccccc3)OCC2O1 (stereo unspecified) | 109% | 97.3% | 100% |  | 109% |  | 101% | 68.1 | 104 | 97.8% | 113% | 66.1% |  | 100 | 102% | 101% | 101 | 96.5% | 105% | 94.3
N#Cc1ccc(NC(=O)Nc2ccc(Cc3ccc(NC(=O)Nc4ccc(C#N)cc4)cc3)cc2)cc1 | 40.5% | 11.5% | 27.5% | 51.4% | 44.5% | 12.1% | 50.7% | 26.3 | 37.2 | 25.9% | 52.5% | 83.3% | 34.4% | 23.3 | 10.5% | -67.6% (active) | 36.7 | 14.2% |  | 
Cc1cc2c(cc1C)NC1=C(N2)OC(c2c3ccccc3cc3ccccc23)C1=O (stereo unspecified) | 16.7% | 9.62% (active) | 13.9% | 24.2% | 39.3% | -1.93% (active) | -21.9% (active) | 65.5 | 10 | 0.544% (active) | 12.5% | 49.4% | -8.89% (active) | 28.2 | -40.6% (active) | -35.4% (active) | 31.5 | 3.19% (active) |  | 
O=[N+]([O-])c1cccc(C2CC(c3ccccc3)=Nc3ccccc3S2)c1 (stereo unspecified) | 89.6% | 12.2% | 89.3% |  | 91.4% |  | 108% | 99.6 | 102 | 84.7% | 44.1% | 68.2% |  | 77.4 | 94.8% | 22.6% | 96.4 | 88.4% | 97.3% | 87.2
COc1ccc2nc(NC(=O)c3cccnc3Nc3cc(OC)c(OC)c(OC)c3)sc2c1 | -56.1% (active) | 15.7% |  | -39.2% (active) | -73.1% (active) | 54.2% | -57.1% (active) | 49.9 | 48.4 | 56.3% | 11.9% | 14.1% |  |  | 15.5% | 37.1% | 24.1 | 57.2% | -9.82% (active) | 26.4
C[C@@H]1CC[C@@H]2[C@@H]1[C@H](OC(=O)/C=C/c1ccccc1)[C@]1(c3ccccc3)C[C@@H](OC(=O)CO)[C@@]2(C)O1 | 102% |  | 108% | 60.6% | 52.5% | 96.4% | 102% | 86 | 105 |  | 92.2% | 90.2% |  | 80.5 | 94.8% | 97.8% | 101 | 75.4% | 97.2% | 96
Nc1ccc(Nc2nccc(-c3ccc4ccccc4c3)n2)cc1 | 67.4% |  | 59.5% | 50.3% | 49.9% | 64.8% | 55.4% | 58.6 | 26.8 | 25% | 14.3% | 39% |  | 58.7 | 47.3% | 38.1% | 57.2 | 32.2% | 46.8% | 62.9

Reference: PubChem BioAssay (NCI)
